# PubChem BioAssay (Tox21)
# Inconclusive results are not listed. Entries that show only a call come without a potency. Unmarked numbers belong to inactive results. Calls of active or inactive are those of the source. Calls follow the shape of the dose curve; as a rule, active = well fitted cell-killing curve with a large enough effect in the repeat runs; inconclusive = weak or mixed curves, or effect the other way; inactive = flat fitted curve, though single readings scatter.
# Assay: qHTS RealTime-Glo MT Cell Viability Assay in HEK293 cells - 16 hour (AID 1224872); also: top concentration of the series differs between compounds; nearly all actives have a fitted effect of over 50% in size
# Details: RealTime-Glo luminescence; series mostly up to 76.8 µM
# Text: National Center for Advancing Translational Sciences [NCATS]
# NIH Chemical Genomics Center [NCGC]
# U.S. Environmental Protection Agency [EPA]
# National Institutes of Environmental Health Sciences [NIEHS]
# National Toxicology Program [NTP]
# U.S. Food and Drug Administration [FDA]
# Measure of cell viability is critical in the cell-base assay. Analysis of cell viability is necessary for the characterization of cell responses to cytotoxic drugs and environmental stress. A RealTime-Glo MT Cell Viability Assay to monitor cell viability in real time of continues cell culture during 40 hours of compound treatment was used to screen Tox21 10K library compounds in Hek293 cells. The RealTime-Glo MT Cell Viability Assay is a nonlytic, homogeneous, bioluminescent method to measure cell viability in real time using a simple, plate-based method. The assay involves adding NanoLuc luciferase and a cell-permeant prosubstrate to cells in culture. Viable cells reduce the proprietary prosubstrate to generate a substrate for NanoLuc luciferase. This substrate diffuses from cells into the surrounding culture medium, where it is rapidly used by the NanoLuc Enzyme to produce a luminescent signal. The signal correlates with the number of viable cells, making the assay well suited for cytotoxicity studies.
# Tox21 Assay Protocol Summary:
# The mixture of Hek293 cell suspension and reagents were dispensed at 600cells/6 ul/well in 1536-well tissue culture treated black solid bottom plates using a Multidrop dispenser. After the assay plates were incubated at a 37 C/5% CO2 incubator for 5 hours, 23 nL of compounds dissolved in DMSO, positive and negative controls was transferred to the assay plate by a pintool work station. The plates were incubated at 37 C for 40 hours. The luminescence intensity were measured at 0h, 8h, 16h, 24h, 32h and 40h time points using ViewLux plate reader during compound treatment.
Structure (SMILES),Potency,"activity change, negative = cytotoxicity"
CC(C#N)(CCC(=O)O)N=NC(C)(C#N)CCC(=O)O (stereo not given),inactive,–
CC(C)C1CCC(O)CC1 (stereo not given),inactive,–
CC(C)(C)C(=O)c1ccccc1,inactive,–
C[N+]1(C)CCCC(OC(=O)C(O)(c2ccccc2)c2ccccc2)C1 (stereo not given),inactive,–
CCOCC(C)O (stereo not given),inactive,–
CC(=O)N[C@H]1[C@H]([C@H](O)[C@H](O)CO)OC(C(=O)O)=C[C@@H]1N=C(N)N,inactive,–
CC(CC=O)CC(C)(C)C (stereo not given),inactive,–
CC1=NN(c2cccc(S(=O)(=O)O)c2)C(=O)C1,inactive,–
C[C@H]1C[C@H]2[C@@H]3CCC4=CC(=O)C=C[C@]4(C)[C@H]3C(=O)C[C@]2(C)[C@@]1(O)C(=O)CO,inactive,–
O=C(O)c1cc(C(=O)O)cc(C(=O)O)c1,inactive,–
CCN(C=O)CC,inactive,–
Cc1ccc(C(=O)c2ccccc2)cc1,inactive,–
Nc1ccncc1N,inactive,–
COc1c(N2CCNC(C)C2)c(F)cc2c(=O)c(C(=O)O)cn(C3CC3)c12 (stereo not given),inactive,–
CC[N+](C)(CC)CCOC(=O)C1c2ccccc2Oc2ccccc21,inactive,–
CCCCCC(C)N (stereo not given),inactive,–
C=CCCC(=O)O,inactive,–
NC(=O)NC1N=C([O][Al])NC1=O (stereo not given),inactive,–
CC(C)(CCC(=O)O)C(=O)O,inactive,–
Cc1ccccc1N=C(N)N=C(N)N,inactive,–

Structure (SMILES),Potency,"activity change, negative = cytotoxicity"
CCN1C=CN(C)C1C (stereo not given),inactive,–
CCCCCCCCCCCCSC,inactive,–
C=CC(=O)OCCCl,inactive,–
CC(=O)c1cnccn1,inactive,–
CCN(CC#N)c1cccc(C)c1,inactive,–
CCN[C@@H]1C[C@H](N)[C@@H](OC2OC(CN)=CCC2N)[C@H](O)[C@H]1O[C@H]1OC[C@](C)(O)[C@H](NC)[C@H]1O (stereo not given in full),–,1.34% [at 0.29 µM]
O=C(O)CCCC[P+](c1ccccc1)(c1ccccc1)c1ccccc1,inactive,–
C[N+](C)(C)CCCCCCCCCC[N+](C)(C)C,inactive,–
O=Cc1cccc(Br)c1,inactive,–
CCOC(=O)COc1cc(-n2ncc(C(F)(F)F)c(C)c2=O)c(F)cc1Cl,inactive,–
CCCCN(CCC(=O)OCC)C(C)=O,inactive,–
O=C1NC(=O)C2CC=CCC12 (stereo not given),inactive,–
CCCCN1C=CN(C)C1,–,5.82% [at 15.8 µM]
CC1(C)[C@@H]2CC[C@@]1(C)[C@H](O)C2,inactive,–
c1ccc(CCc2ccccc2)cc1,inactive,–
O=S(=O)(O)c1cccc(S(=O)(=O)O)c1,inactive,–
C[N+]12CCC(CC1)C(OC(=O)C(O)(c1ccccc1)c1ccccc1)C2 (stereo not given),inactive,–
FB(F)F,inactive,–
NC(=O)Cc1cccc2ccccc12,inactive,–
NS(=O)(=O)Cc1noc2ccccc12,inactive,–
